# PubChem BioAssay (NCI)
# This is part of a sample that, as a whole, favours compounds with a hit. Of some 83,000 tested, about 20% had one in any assay.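 Testing used 96-well plates and a 48-hour single-concentration exposure. Example: -40 means 40% of the starting cells died.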 Values without a mark were called inactive. Active and inactive are the calls of the source. How the source made its calls: active means growth percent below 10; inactive means the rest.
# System: COLO 205 colon
# Test: NCI-60 one-dose screen, 48 h (100 = growth as untreated, 0 = no growth, -100 = all killed)
# Settings: 10 µM unless noted
row,SMILES,growth
1,Nc1[nH]n2cc(-c3ccc(F)cc3)nc2c1N=Nc1ccc(S(N)(=O)=O)cc1,95.1%
2,O=C(Nc1ncccc1OCc1ccccc1)NC1CCCCCC1,103%
3,CCNc1nc(O)c(/C=C2\C=Nc3ncccc32)s1,-33.3% (active)
4,Cn1cc(-c2nn3cc(-c4cccs4)nc3s2)c2cc(F)ccc21,22%
5,Cc1ccc(-c2nc(/C=C3/C(=O)Nc4ccc(F)cc43)c3ccccn23)cc1,81.9%
6,O=[N+]([O-])c1ccc(-c2cn3nc(-c4c[nH]c5ccccc45)sc3n2)cc1,108%
7,O=C(CI)NC(=O)NC(=O)NCc1ccccc1,-41.4% (active)
8,O=C(Nc1cc(Cl)ccc1O)c1cccc(Nc2ccnc(C(F)(F)F)c2)c1,90.9%
9,N#Cc1c(Nc2ccc(N3CCOCC3)cc2)nc(SCC(=O)c2ccc(Br)cc2)nc1-c1ccccc1,107%
10,COc1cc(OC)c(/C=C/C(=O)c2c(O)cc(OC)c(C3CCN(C)CC3)c2OC)c(OC)c1,-96.7% (active)
11,CCS/C(Nc1ccccc1)=C(\C#N)C(=O)Nc1ccc(OC)cc1,17.5%
12,C=CN(C(=O)N1CCN(c2cc3c(cc2F)c(=O)c(C(=O)O)cn3C2CC2)CC1)c1nc(-c2ccc(OC)cc2)cs1,29.5%
13,O=C(Nc1ccccc1[N+](=O)[O-])c1ccc(Cl)c(Cl)c1,110%
14,CCn1cc(CNc2ccc(C(=O)Nc3cc4cc(OC)c(OC)cc4c(C)n3)cc2)cn1,42.1%
15,COc1ccc2c(c1)c(-c1nc(-c3c[nH]c4ncccc34)cs1)cn2CCCN1CCOCC1,-38.5% (active)
16,C[n+]1ccc(CCc2c[nH]c3ccccc23)cc1,96.8%
17,CC(C)CCN(CCC(C)C)CC(O)c1cc2c(c3ccccc13)CCCC2 (stereo not given),60.5%
18,CO[C@H]1CC(=O)n2c3ccccc3c3c4c(c5c6ccccc6n1c5c32)C(=O)NC4=O,42%
19,COc1ccc(C2=CN3CC=CC3CC2=O)cc1 (stereo not given),102%
20,COc1cccc(/C=C/C(=O)c2cc3c(N)c(C(=O)Nc4cccc5ccccc45)sc3nc2C)c1,33.9%

row,SMILES,growth
1,Cc1ccc(CNc2ccc3nc(CCC(C)C)[nH]c3c2)cc1,102%
2,COc1ccc(/C(C)=C(/c2ccc(OCCCN(C)C)cc2)c2ccc(OC(=O)c3ccccc3)cc2)cc1,94.4%
3,COC(=O)CC[C@@H]1O[C@@H](c2ccc(F)cc2)[C@@H](O)[C@H]1O,110%
4,O=C1/C=C/[C@@H](O)[C@@H]2C[C@@H](O)C[C@H]2/C=C/CCC[C@H](CCO)O1,-66.9% (active)
5,COc1cccc(-c2cc(-c3cccc(Cl)c3)c(C#N)c(=O)[nH]2)c1,111%
6,COc1ccc(CNc2c3ccccc3nc3ccccc23)c(OC)c1,24.6%
7,CCN(CC)c1ccc(CNc2cc(C)nc3ccccc23)cc1,1.94% (active)
8,O=C1Nc2ccccc2/C1=C\c1c[nH]c2ccc(Br)cc12,57.5%
9,O=C(CCCCCNC(=O)c1cc(=O)c(O)co1)Nc1ccccc1,120%
10,CCOc1ccc(-n2nc(C(=O)NCc3ccccc3OC)nc2-c2cc(OC)c(OC)c(OC)c2)cc1,30.3%
11,COc1ccc(-c2nc(/C=C3\C(=O)N(C)c4ccccc43)c3ccccn23)cc1,119%
12,FC(F)(F)Oc1cccc(-c2cnc3ccc(-c4ccncc4)nn23)c1,16.1%
13,CCN1C(=O)N(CC)C2C1NN=c1s/c(=C3\C(=O)N(CC(C)C)c4ccccc43)c(=O)n12 (stereo not given),17.6%
14,COc1cc(OC)c(C(=O)C(CN(C)C)CN(C)C)cc1OC,-85.4% (active)
15,Cc1ccc(/C=C/C(=O)c2ccc(-n3cc(CN4CCN(c5cc6c(cc5F)c(=O)c(C(=O)O)cn6C5CC5)CC4)nn3)cc2)cc1,101%
16,NC1(CO)COC(c2ccccc2)OC1 (stereo not given),107%
17,COc1cc(C2C(C(=O)OCc3ccccc3)=C(C)NC(C)=C2C(=O)OCc2ccccc2)cc(OC)c1OC,-47.7% (active)
18,CC1=C(CCC(C)NCc2ccc(OCCCN3CCCCC3)cc2)C(C)(C)CCC1 (stereo not given),-70.9% (active)
19,N#C/C(=C\c1ccc([N+](=O)[O-])cc1)n1nnc2cc(F)c(F)cc21,19.9%
20,CS(=O)(=O)c1ccc(NC(=O)c2ccccc2)nc1,128%
